Results reported in PubChem BioAssay (NCI).
The panel holds about 83,000 compounds, 20% with a hit somewhere; the sample as a whole holds those more often.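 Testing used 96-well plates and a 48-hour single-concentration exposure. Example: -40 means 40% of the starting cells died.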 Unmarked numbers belong to inactive results. Activity calls are given as the source filed them. How the source made its calls: active means growth percent below 10; inactive means the rest.

What follows are compounds tested on HL-60(TB) leukemia (assay: NCI-60 one-dose screen, 48 h (100 = growth as untreated, 0 = no growth, -100 = all killed)). Conditions: 10 µM unless noted.

SMILES | growth
O=C1CC2C=CCN2C=C1NC(=O)C1CCCCC1 (stereo not given) | 101%
COc1ccc2c(c1)O/C(=C\c1ccc([N+](=O)[O-])s1)C2=O | 7.46% (active)
O=S(=O)(NCCCNc1nccc(-n2ccc3cccnc32)n1)c1cccc(C(F)(F)F)c1 | 109%
O=C(c1ccccc1)C(c1ccccc1)N1CCOCC1 (stereo not given) | 94.4%
COc1ccc2[nH]cc(-c3nc(-c4cn(C)c5ccncc45)cs3)c2c1 | 82.3%
O=S(=O)(NCCCNc1nccc(-c2cn(-c3ccccc3)nc2-c2ccc(Cl)c(O)c2)n1)c1ccccc1 | 83.4%
COc1ccc2[nH]cc(C3(c4c[nH]c5ccc(OC)cc45)C(=O)Nc4ccc(Cl)cc43)c2c1 | 10.9%
CC/C(C)=C(\C)C(=O)O | 100%
CNCCNc1nc2ccccc2c2c(=O)c3cccc(C)c3sc12 | -39.8% (active)
O=C(O)/C=C/C(=O)NCc1ccccc1 | 105%
OCc1ccc(-c2ccc(-c3ccc(CO)s3)o2)s1 | 21.7%
CCOC(=O)C1C(=O)NC(C(=O)OCC)(C(=O)OCC)C1CC (stereo not given) | 106%
N=C(N)c1ccc(-c2ccc(-c3ccc(F)cc3)s2)nc1 | -28% (active)
Cc1ccc(S(=O)(=O)OCCCOS(=O)(=O)c2ccc(C)cc2)cc1 | 54.4%
CCOC(=O)CSc1nc2ccccc2c(=O)n1Cc1ccc(S(N)(=O)=O)cc1 | 100%
O=[N+]([O-])c1ccccc1/C=N\NC(=S)N/N=C/c1ccccc1[N+](=O)[O-] | 9.57% (active)
CC1CCCC(C(=O)O)C1C(=O)O (stereo not given) | 81.8%
CCOC(=O)CCCCCCCCC(=O)OCC | 97.4%
Cc1ccc(C(C)C)c(OCC(=O)O)c1 | 117%
CC(C)(C)c1ccc(C2CC(=O)C3=C(C2)Nc2ccccc2N(C(=O)c2ccccc2Cl)C3c2ccc(F)cc2)cc1 (stereo not given) | -19.8% (active)

SMILES | growth
COc1cc(/C=C2\CCC/C(=C\c3cc(CN4CCOCC4)c(O)c(OC)c3)C2=O)cc(CN2CCOCC2)c1O | 4.24% (active)
O=C(CCN1CCCCC1)c1ccc(Cl)cc1 | 111%
O=S1(=O)NCCCN1CCNc1nccc(-c2c(-c3cccc(O)c3)nc3sccn23)n1 | 73.3%
Fc1ccc2[nH]c3c(NCCCN4CCOCC4)ncnc3c2c1 | 109%
COc1ccc(C(=O)Nc2nc(-c3ccc(Cl)cc3)cs2)cc1 | 105%
COc1cccc(Sc2ccc([N+](=O)[O-])c3no[n+]([O-])c23)c1 | 2.91% (active)
CN(C)c1ccc(C(=C2C=CC(=[N+](C)C)C=C2)c2ccc(N(C)C)cc2)cc1 (tested in a mixture with another compound) | -51.3% (active)
COc1nc(Nc2cccc(C(F)(F)F)c2)nc(OC)n1 | 92.7%
CCCCCCN(CCCCCC)CCC(=O)Nc1ccc(S(=O)(=O)c2ccc(NC(=O)CCN(CCCCCC)CCCCCC)cc2)cc1 | 80%
COC(=O)c1c(C)nc(C)c2c1C(=O)C(Br)=C(NCCCCO)C2=O | 24.1%
CN1CCN(CC(O)COc2c(Br)c(Br)c(Br)c3c2OC(C)(C)C3)CC1 (stereo not given) | 35.5%
Nc1c(C(=O)Nc2cccc3ccccc23)sc2nc3c(cc12)CCCCCC3 | -31% (active)
CC1=Nc2cnc(Nc3ccc(N4CCCCC4)cc3)nc2Nc2ccccc21 | 28.1%
O=C(Nc1ccccc1C(=O)N/N=C(\c1ccccc1)c1ccccn1)c1ccccc1 | -24.1% (active)
COc1ccc(/C=C2\Oc3cc(OCCCN4CCCC4)ccc3C2=O)cc1 | 94.7%
COc1cc(/C=C/c2cc(/C=C/c3ccc(O)c(OC)c3)n(C(=O)c3ccccc3Br)n2)ccc1O | -23.9% (active)
Cc1ccc(C2CC(c3cccs3)=NN2c2ccc(S(N)(=O)=O)cc2)s1 (stereo not given) | 88.4%
N#Cc1c(N)c(C(=O)c2ccc3c(c2)OCCO3)n2c1CCCC2 | -19.2% (active)
COc1ccc(C2CC(c3ccccc3)=NN2c2nc(C)c(C(C)=O)s2)cc1 (stereo not given) | 101%
Cc1cc[c-]cc1.Fc1c[c-]c(-c2ccccn2)c(F)c1.[Pt+2].c1ccc(P(C[PH+](c2ccccc2)c2ccccc2)c2ccccc2)cc1 | -25.7% (active)
